Assay results taken from PubChem BioAssay AID485353 (National Center for Advancing Translational Sciences (NCATS), 2010).
The whole screen tested about 330,000 compounds, of which about 610 (0.18%) were called active. Inconclusive results (about 2%) are left out. The sample as a whole holds a higher share of actives than the screen did. A number with no mark means an inactive call. The call rests on the fitted dose curve.

Test: qHTS of Yeast-based Assay for SARS-CoV PLP; further: nearly all actives have a fitted effect of over 55% in size; on activity, positive = growth rescue: 0% is about no effect
Details: S. cerevisiae expressing SARS-CoV PLpro; Potency: growth rescue; series mostly up to 32.9 µM; activity, positive = growth rescue: at the top concentration
Potency means the concentration at half of the fitted maximal effect.

Row | SMILES | activity, positive = growth rescue [%] | Potency
1 | O=C(CN1C(=O)/C(=C/c2ccccc2F)Sc2ccccc21)NCc1cccnc1 | 1.48 | –
2 | CC(C)/C=N/NC(=O)c1cc(Br)ccc1O | – | 10 µM (active)
3 | CN1CCN(C2=NCCO2)CC1 | -0.788 | –
4 | CCCCOc1ccc(NC(=O)[C@@H]2CCCN2C(=O)C2CCN(S(=O)(=O)c3ccc(C)cc3)CC2)cc1 | -8.3 | –
5 | Cc1ccc(SCc2c(C(=O)N/N=C/C3CC=CCC3)nnn2-c2nonc2N)cc1 (stereo not drawn) | 0.713 | –
6 | CC(C#N)OC(=O)c1cccnc1SCC(=O)Nc1ccc2c(c1)OCO2 (stereo not drawn) | -0.388 | –
7 | C/C(=N\NC(=O)c1ccoc1C)c1ccccc1O | -15.6 | –
8 | CC(C)C(C)NC(=O)COc1nc2ccccc2nc1N(C)C1CCCCC1 (stereo not drawn) | 1.94 | –
9 | O=C(Nc1ccc(S(=O)(=O)N2CCCCC2)cc1)C1CC(=O)N(c2ccc(F)cc2)C1 (stereo not drawn) | 0.241 | –
10 | CCOCCCNC(=O)C(NC(=O)c1ccc(=O)[nH]c1)c1ccc(Cl)cc1 (stereo not drawn) | 1.05 | –
11 | COc1ccc(-c2[nH]ncc2/C=N/NC(=O)c2cc(Br)ccc2O)c(OC)c1 | 26.5 | –
12 | O=C(CN1C(=O)/C(=C\c2ccc(C(F)(F)F)cc2)Sc2ccccc21)NCc1ccco1 | – | 12.6 µM (active)
13 | COc1ccccc1N1CCN(C(CNC(=O)Oc2ccccc2)c2cccnc2)CC1 (stereo not drawn) | -2.51 | –
14 | CC1CCC(NC(=O)CN(C)S(=O)(=O)c2ccc3c(c2)c(=O)n(C)c(=O)n3C)CC1 (stereo not drawn) | -0.025 | –
15 | Cc1ccc(S(=O)(=O)n2cccc2CO)cc1 | 1.41 | –
16 | Cc1cc(NC(=O)CS(=O)(=O)c2cn(C)c3ccccc23)no1 | 4.32 | –
17 | COC(=O)c1ccc(C(NC(=O)OCc2ccccc2)/C(C)=C/[C@@H](C)C(=O)NCc2ccc(OC)c(OC)c2)cc1 (stereo partly drawn) | -0.683 | –

Row | SMILES | activity, positive = growth rescue [%] | Potency
18 | O=C(NN1C(=O)C2CCCCC2C1=O)c1ccco1 (stereo not drawn) | 1.51 | –
19 | O=C(COC(=O)Cc1ccccc1F)NNC(=O)c1ccc(Cl)cc1 | 3.87 | –
20 | Cc1ccc(-n2[nH]c(C)c(/C=N/NC(=O)c3cccc([N+](=O)[O-])c3)c2=O)cc1C | – | 1.26 µM (active)
21 | Cc1ccc(S(=O)Cc2ccc(C(=O)N3CCN(C4CCCCC4)CC3)o2)cc1 (stereo not drawn) | 2.29 | –
22 | O=C(NN1C(=O)C2C3C=CC(C3)C2C1=O)c1ccco1 (stereo not drawn) | 15 | –
23 | CCN(CC)c1ccc(/C=N/NC(=O)c2cnccn2)c(O)c1 | 4.67 | –
24 | CCc1ccccc1NC(=O)CN(C)S(=O)(=O)c1ccc2c(c1)c(=O)n(C)c(=O)n2C | 7.46 | –
25 | CN(C)c1ccc(C(=S)N2CCN(C(=S)Nc3ccc(Cl)cc3)CC2)cc1 | -2.17 | –
26 | O=C(NC1CCN(C(=S)NCc2ccco2)CC1)c1ccc(F)cc1 | 2.87 | –
27 | CCOC(=O)c1nn(-c2ccccc2F)c2nc(Nc3ccccc3)cc(=O)n12 | 19.8 | –
28 | C=CCn1c(C23CC4CC(CC(C4)C2)C3)n[nH]c1=S | – | 11.2 µM (active)
29 | O=C(NC1CCN(S(=O)(=O)c2ccc(F)cc2)CC1)c1ccccc1 | 0.666 | –
30 | C=CCn1c(-c2sc(-c3ccccc3)nc2C)n[nH]c1=S | 5.03 | –
31 | COc1cccc(NC(=S)NC(=O)c2c(Cl)c(C)nn2C)c1 | 8.27 | –
32 | COC(=O)C[n+]1cccc2ccccc21 | -1.62 | –
33 | Nc1nonc1-n1nnc(C(=O)N/N=C/c2cc(Br)ccc2O)c1CSC1=NCCS1 | – | 4.47 µM (active)
